Source: PubChem BioAssay (EPA / NIEHS)
Inconclusive results are not listed. Calls of active or inactive are those of the source. Rule for the calls: active = hit-call score of the fitted dose curve at least 0.9, where 1 is the maximum; inconclusive = response in the unintended direction; inactive = score below 0.9.

Assays:
[1] = biological target: Estrogen receptor (Homo sapiens) (UniProt P03372); test: OT_ER_ERaERa_1440: Odyssey Thera (OT) 24-hour HEK293T Protein-Complementation Assay for Estrogen Receptor-alpha/-alpha Homodimer (AID 2283349);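 note: hits raise fluorescence above DMSO for agonists and antagonists alike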
Sequence of Estrogen receptor (Homo sapiens) (P03372 whole entry, looked up, the tested form may be a part): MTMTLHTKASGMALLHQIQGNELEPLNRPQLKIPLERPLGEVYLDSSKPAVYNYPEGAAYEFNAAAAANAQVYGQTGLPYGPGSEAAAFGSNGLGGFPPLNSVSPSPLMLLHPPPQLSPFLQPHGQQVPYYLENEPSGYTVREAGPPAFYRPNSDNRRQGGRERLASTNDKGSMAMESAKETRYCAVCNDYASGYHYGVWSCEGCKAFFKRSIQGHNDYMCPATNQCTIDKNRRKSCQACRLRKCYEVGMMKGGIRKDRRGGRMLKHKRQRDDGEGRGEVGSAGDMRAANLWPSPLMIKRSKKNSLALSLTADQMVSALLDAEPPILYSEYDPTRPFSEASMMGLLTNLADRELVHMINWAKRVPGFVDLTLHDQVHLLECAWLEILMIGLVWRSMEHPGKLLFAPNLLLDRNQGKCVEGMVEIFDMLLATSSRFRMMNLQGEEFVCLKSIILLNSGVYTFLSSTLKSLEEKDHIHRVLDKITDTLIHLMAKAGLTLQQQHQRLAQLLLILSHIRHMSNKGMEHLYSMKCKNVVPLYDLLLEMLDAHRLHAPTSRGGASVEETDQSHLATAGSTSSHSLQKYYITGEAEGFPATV
Procedure, shortened: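 Protein-fragment complementation between two human ERα ligand-binding domains (aa 310-547) in stably transfected HEK293T cells was monitored after 24 h treatment, using fluorescence intensity relative to vehicle controls.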

[2] = biological target: Estrogen receptor (Homo sapiens) (UniProt P03372); test: OT_ER_ERaERa_0480: Odyssey Thera (OT) 8-hour HEK293T Protein-Complementation Assay for Estrogen Receptor-alpha/-alpha Homodimer (AID 2283351);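 note: rise in fluorescence from reassembled reporter fragments on ERα LBD homodimer in nucleus or whole cell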
Procedure, shortened: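 The readout is complementation of fragments fused to the human ER alpha ligand-binding domain (aa 310-547), stably expressed in HEK293T cells. After 8 h of exposure, the increase in nuclear/cytoplasmic fluorescence was measured by laser scanning cytometry and fitted relative to DMSO.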

[3] = biological target: T1, Estrogen receptor (Homo sapiens) + Estrogen receptor beta (Homo sapiens) (UniProt P03372+Q92731); test: OT_ER_ERaERb_0480: Odyssey Thera (OT) 8-hour HEK293T Protein-Complementation Assay for Estrogen Receptor-alpha/-beta Heterodimer (AID 2283352)
T1 sequence (P03372 whole entry, looked up): as the sequence (P03372 whole entry, looked up, the tested form may be a part) above
T1 sequence (Q92731 whole entry, looked up): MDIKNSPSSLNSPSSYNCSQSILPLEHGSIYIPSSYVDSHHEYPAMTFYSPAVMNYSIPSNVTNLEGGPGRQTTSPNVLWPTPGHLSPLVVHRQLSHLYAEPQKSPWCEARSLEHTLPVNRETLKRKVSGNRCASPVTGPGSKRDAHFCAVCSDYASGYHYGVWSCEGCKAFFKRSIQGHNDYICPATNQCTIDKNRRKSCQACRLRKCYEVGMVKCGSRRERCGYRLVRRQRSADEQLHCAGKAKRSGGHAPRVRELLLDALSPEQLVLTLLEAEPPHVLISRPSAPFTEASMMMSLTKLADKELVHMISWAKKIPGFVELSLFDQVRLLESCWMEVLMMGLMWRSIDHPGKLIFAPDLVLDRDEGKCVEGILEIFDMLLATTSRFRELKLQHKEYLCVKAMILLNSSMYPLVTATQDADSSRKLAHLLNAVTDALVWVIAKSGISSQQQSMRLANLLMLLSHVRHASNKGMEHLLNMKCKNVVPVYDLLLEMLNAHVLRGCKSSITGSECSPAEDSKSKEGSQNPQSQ
Procedure, shortened: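 Compound added to HEK293T cells carrying split-reporter-tagged ER-alpha and ER-beta LBDs, incubated 8 hours, then imaged by laser scanning cytometer. Signal rise in nucleus, or nucleus and cytoplasm, over vehicle was fitted in the positive direction.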

[4] = biological target: T1, Estrogen receptor (Homo sapiens) + Estrogen receptor beta (Homo sapiens); test: OT_ER_ERaERb_1440: Odyssey Thera (OT) 24-hour HEK293T Protein-Complementation Assay for Estrogen Receptor-alpha/-beta Homodimer (AID 2283356);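 note: heteromer of ER alpha and ER beta binding domains; hits raise reporter fluorescence and both agonists and antagonists give an increase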
Procedure, shortened: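 Stable HEK293T PCA line, ERα LBD 310-547 + ERβ LBD 263-489 fused to reporter fragments; 24 h treatment; fluorescence read by laser scanning cytometry; positive fitting direction relative to DMSO.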

[5] = biological target: Estrogen receptor beta (Homo sapiens) (UniProt Q92731); test: OT_ER_ERbERb_0480: Odyssey Thera (OT) 8-hour HEK293T Protein-Complementation Assay for Estrogen Receptor-beta/-beta Homodimer (AID 2283357);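 note: active means signal gain over DMSO baseline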
Sequence of Estrogen receptor beta (Homo sapiens) (Q92731 whole entry, looked up, the tested form may be a part): as the sequence (Q92731 whole entry, looked up) above
Procedure, shortened: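 Cells (HEK293T, stable ER-beta LBD PCA pair) are treated 8 hours, fixed and Draq5-stained; signal is fluorescence intensity increase relative to vehicle, fitted in the gain direction.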

[6] = biological target: Androgen Receptor/SRC-1 Co-activator, AR (gene 367) (UniProt P10275); test: OT_AR_ARSRC1_0960: Odyssey Thera (OT) 16-hour HEK293T Protein-Complementation Assay for Androgen Receptor/SRC-1 Co-activator (AID 2283353);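 note: actives raise the signal above DMSO so potency reflects increased AR and SRC-1 complex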
Sequence of Androgen Receptor/SRC-1 Co-activator, AR (gene 367) (P10275 whole entry, looked up, the tested form may be a part): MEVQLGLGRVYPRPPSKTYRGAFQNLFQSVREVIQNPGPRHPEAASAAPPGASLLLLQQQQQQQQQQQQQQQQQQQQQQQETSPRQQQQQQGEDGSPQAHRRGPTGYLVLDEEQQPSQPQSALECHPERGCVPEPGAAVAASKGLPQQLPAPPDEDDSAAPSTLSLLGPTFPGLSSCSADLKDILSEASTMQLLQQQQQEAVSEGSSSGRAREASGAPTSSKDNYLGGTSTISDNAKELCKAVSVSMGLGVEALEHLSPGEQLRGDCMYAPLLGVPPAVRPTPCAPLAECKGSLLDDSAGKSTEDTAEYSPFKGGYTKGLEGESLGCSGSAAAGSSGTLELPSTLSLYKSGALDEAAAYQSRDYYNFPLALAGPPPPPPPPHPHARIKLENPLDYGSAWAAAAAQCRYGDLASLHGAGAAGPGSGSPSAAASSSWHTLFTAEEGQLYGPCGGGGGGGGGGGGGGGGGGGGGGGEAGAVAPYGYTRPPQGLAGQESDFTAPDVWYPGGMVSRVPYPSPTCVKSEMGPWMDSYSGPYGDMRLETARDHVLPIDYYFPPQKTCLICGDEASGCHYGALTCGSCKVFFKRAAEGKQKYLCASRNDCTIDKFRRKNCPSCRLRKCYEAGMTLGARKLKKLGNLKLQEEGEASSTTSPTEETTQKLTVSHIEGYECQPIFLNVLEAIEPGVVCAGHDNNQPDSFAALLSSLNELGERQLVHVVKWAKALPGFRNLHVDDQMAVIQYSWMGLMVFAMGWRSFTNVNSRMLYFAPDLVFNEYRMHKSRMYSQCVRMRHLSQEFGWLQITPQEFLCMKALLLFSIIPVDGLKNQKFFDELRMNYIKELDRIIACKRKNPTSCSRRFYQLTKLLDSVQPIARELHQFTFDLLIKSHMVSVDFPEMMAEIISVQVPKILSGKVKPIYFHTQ
Procedure, shortened: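 HEK293T cells stably expressing AR and SRC-1 fused to Venus YFP fragments, imaged 16 h after dosing. Nuclear/cytoplasmic fluorescence ratio at 488 nm from at least 400 cells per image; gain of signal relative to DMSO.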

[7] = biological target: Androgen Receptor/SRC-1 Co-activator, AR (gene 367) (UniProt P10275); test: OT_AR_ARSRC1_0480: Odyssey Thera (OT) 8-hour HEK293T Protein-Complementation Assay for Androgen Receptor/SRC-1 Co-activator (AID 2283354);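 note: hits raise the complementation signal above DMSO so AC50 marks enhancers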
Procedure, shortened: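 Measures AR/SRC-1 binding by Venus YFP fragment complementation in HEK293T stable lines at 8 h post-dose. Imaging quantifies the 488nm nucleus/cytoplasm ratio in ≥400 cells; DMSO defines baseline.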

[8] = biological target: Retinoic acid receptor alpha (Homo sapiens) (UniProt P10276); test: NVS_NR_hRAR_Antagonist: NovaScreen (NVS) Nuclear Receptor Binding Assay for human Retinoic Acid Alpha Receptor Antagonism (RAR) (AID 2283358)
Sequence of Retinoic acid receptor alpha (Homo sapiens) (P10276 whole entry, looked up): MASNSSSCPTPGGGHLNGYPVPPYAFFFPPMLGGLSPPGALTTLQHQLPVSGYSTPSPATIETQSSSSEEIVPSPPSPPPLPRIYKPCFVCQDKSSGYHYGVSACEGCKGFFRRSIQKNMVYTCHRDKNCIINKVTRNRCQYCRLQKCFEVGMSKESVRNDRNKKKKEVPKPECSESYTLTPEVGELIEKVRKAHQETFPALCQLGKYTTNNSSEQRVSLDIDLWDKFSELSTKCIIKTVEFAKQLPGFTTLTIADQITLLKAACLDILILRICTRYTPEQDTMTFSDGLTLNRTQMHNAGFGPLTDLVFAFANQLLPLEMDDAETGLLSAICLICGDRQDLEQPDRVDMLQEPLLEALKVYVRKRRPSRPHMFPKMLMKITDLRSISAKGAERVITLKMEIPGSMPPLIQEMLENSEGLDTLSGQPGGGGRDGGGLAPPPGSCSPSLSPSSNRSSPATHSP
Procedure, shortened: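 TR-FRET, cell-free, antagonist format; 2 h incubation after dosing; DMSO = baseline; signal loss fitted; 25 uM duplicate primary, then conc. series.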

[9] = biological target: human Peroxisome Proliferator-activated Receptor alpha (PPARa), PPARA (gene 5465) (UniProt Q07869); test: NVS_NR_hPPARa: NovaScreen (NVS) Nuclear Receptor Binding Assay for human Peroxisome Proliferator-activated Receptor alpha (PPARa) (AID 2283359);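 note: activity means loss of TR-FRET signal versus DMSO baseline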
Sequence of human Peroxisome Proliferator-activated Receptor alpha (PPARa), PPARA (gene 5465) (Q07869 whole entry, looked up): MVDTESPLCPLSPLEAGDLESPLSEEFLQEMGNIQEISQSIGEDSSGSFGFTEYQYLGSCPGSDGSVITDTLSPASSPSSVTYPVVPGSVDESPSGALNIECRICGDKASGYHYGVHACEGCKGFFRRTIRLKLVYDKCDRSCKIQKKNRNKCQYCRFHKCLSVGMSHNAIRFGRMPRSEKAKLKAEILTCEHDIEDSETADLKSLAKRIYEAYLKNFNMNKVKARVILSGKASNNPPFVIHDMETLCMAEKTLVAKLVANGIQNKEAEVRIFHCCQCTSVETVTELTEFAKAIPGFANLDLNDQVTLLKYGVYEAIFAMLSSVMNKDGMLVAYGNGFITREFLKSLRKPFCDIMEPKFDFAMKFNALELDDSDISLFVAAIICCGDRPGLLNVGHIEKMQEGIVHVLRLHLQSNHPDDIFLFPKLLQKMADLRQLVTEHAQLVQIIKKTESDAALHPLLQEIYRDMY
Procedure, shortened: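 Chemicals were first screened in duplicate at 25 uM, and active ones were retested across concentration series. Binding was monitored by TR-FRET one hour after dosing, with decreased signal against DMSO counted as activity.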

Measured: AC50

c1ccc2cc3ccccc3cc2c1
inactive: [1] | [2] | [3] | [4] | [5]

Cn1c(=O)c2[nH]cnc2n(C)c1=O
inactive: [1] | [2]

Nc1ccn([C@@H]2O[C@H](CO)[C@@H](O)[C@@H]2O)c(=O)n1
inactive: [1] | [2]

Cc1ccc(S(=O)(=O)NC(=O)NN2CCCCCC2)cc1
inactive: [1] | [2] | [3] | [4] | [5]

C[C@]12C=CC(=O)C=C1CC[C@H]1[C@@H]3C[C@@H](O)[C@](O)(C(=O)CO)[C@@]3(C)C[C@H](O)[C@@]12F
inactive: [1] | [2]

C=CN1CCCC1=O
inactive: [1] | [2]

COc1cc2c(c(OC)c1OC)-c1ccc(OC)c(=O)cc1[C@@H](NC(C)=O)CC2
active: [6] 0.133 µM
inactive: [1] | [2] | [7] | [4] | [5]

CCCCCCOC(=O)CC(CC(=O)OCCCCCC)(OC(=O)CCC)C(=O)OCCCCCC
not listed: [3] | [8] | [9]
inactive: all other assays above

O=c1[nH]cnc2c1ncn2[C@H]1CC[C@@H](CO)O1
inactive: [1] | [2]

CCCC(CCC)C(=O)O
inactive: [1] | [2]

OCCNCCO
inactive: [2]
active: [1] 11.9 µM

Cn1cc[nH]c1=S
inactive: [1] | [2] | [3] | [4] | [5]

Cc1nc(-c2ccccn2)ncc1C(=O)Nn1cc(C)c2cc(F)ccc21
not listed: [9]
inactive: all other assays above

c1ccc2ncccc2c1
inactive: [1] | [2]

CCN(CC)C(=S)SSC(=S)N(CC)CC
active: [6] 59.6 µM | [7] 23.9 µM | [4] 12 µM
inactive: [1] | [2] | [5]

CCCCC(CC)C(=O)OCCOCCOCCOC(=O)C(CC)CCCC (stereo unspecified)
not listed: [3] | [8] | [9]
inactive: all other assays above

CCCCOC(=O)c1ccccc1
inactive: [1] | [2] | [6] | [7]

CCCCCCCCCCCCCCCCOS(=O)(=O)O
not listed: [3] | [8]
inactive: all other assays above

CCCCCOC(C)=O
inactive: [1] | [2]

CCc1cccc(CC)c1N
inactive: [1] | [2] | [6] | [4] | [5]

NNC(=O)c1ccncc1
inactive: [1] | [2] | [3] | [4] | [5]

CC1(C)C(=O)N(Cl)C(=O)N1Cl
inactive: [1]

CCCCCCCCCC
inactive: [1] | [2] | [4] | [5]

OC(CCl)CCl
inactive: [1] | [2] | [4]
active: [9] 40.2 µM

CCCCCCCC/C=C\CCCCCCCC(=O)OC[C@@H](O)[C@H]1OC[C@H](O)[C@H]1O
active: [9] 0.845 µM
inactive: [1] | [2] | [4] | [5] | [8]

OC(Cn1cncn1)(Cn1cncn1)c1ccc(F)cc1F
inactive: [1] | [2] | [4]

CC(C)C(=O)Nc1ccc([N+](=O)[O-])c(C(F)(F)F)c1
inactive: [1] | [2] | [5] | [9]

O=C(O)[C@H](O)[C@@H](O)C(=O)O
inactive: [1] | [2] | [4] | [5]

CCOc1ccc2[nH]cc(C(=O)NCc3ccccc3)c(=O)c2n1
inactive: [1] | [2] | [4] | [5]

CCCCCCCC1CCC(=O)O1 (stereo unspecified)
inactive: [1] | [2] | [4] | [5]

OC[C@H]1O[C@@](CO)(O[C@H]2O[C@H](CO)[C@@H](O)[C@H](O)[C@H]2O)[C@@H](O)[C@@H]1O
inactive: [1] | [2] | [4] | [5]

CCCc1ccccc1
inactive: [1] | [2] | [5]

O=C(O)CO
inactive: [1] | [2] | [4] | [5]

NC(=O)N(O)[C@@H]1COc2cc(OCc3ccccc3)ccc21
inactive: [1] | [2] | [4] | [5]

O=C(NO)C1(NS(=O)(=O)c2ccc(Oc3ccc(F)cc3)cc2)CCOCC1
inactive: [1] | [2] | [4] | [5]

O=C(O)c1ccc2c(c1)nc(C(=O)NC1CCN(C3CC3)CC1)n2Cc1cc(-c2ccc(Cl)s2)on1
inactive: [1] | [2] | [4] | [5] | [9]

OCC(CO)(CO)CO
inactive: [1] | [2] | [4] | [5]

CCCCCCCCCCCCCCO
inactive: [1] | [2] | [4] | [5] | [9]

CC(C)CCCCCCOC(=O)C1CCCCC1C(=O)OCCCCCCC(C)C (stereo unspecified)
inactive: [1] | [2] | [4]
